Source: PubChem
Sampled rows, rich in hits. Any-hit rate of the full collection: about 2.9%.
rCAG binder: binders of r(CAG) RNA repeats, primary screen, biochemical, fluorescence. r(CAG) RNA repeat, TO-PRO-1 dye displacement fluorescence. inhibition, % at 3 µM. hit rate 1.3% among 370,000;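 active means inhibition above the plate cutoff, the mean of all test compounds on that plate plus 3 SD, cut at about 35% in these data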;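 further: higher means more dye released from RNA so lower well fluorescence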
PAFAH1B2 FP inh: PAFAH1B2 enzyme inhibitors, primary screen, biochemical, fluorescence polarization, human | Platelet-activating factor acetylhydrolase IB subunit alpha2 (Homo sapiens), P68402 | recombinant PAFAH1B2, FP-rhodamine activity probe | inhibition, % at 3.39 µM | hit rate 1.2% among 340,000 | AID 492953, 2010;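 active means inhibition above the mean of all tested compounds plus 3 SD, cut at about 24% in these data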
Target sequence (P68402 whole entry, looked up): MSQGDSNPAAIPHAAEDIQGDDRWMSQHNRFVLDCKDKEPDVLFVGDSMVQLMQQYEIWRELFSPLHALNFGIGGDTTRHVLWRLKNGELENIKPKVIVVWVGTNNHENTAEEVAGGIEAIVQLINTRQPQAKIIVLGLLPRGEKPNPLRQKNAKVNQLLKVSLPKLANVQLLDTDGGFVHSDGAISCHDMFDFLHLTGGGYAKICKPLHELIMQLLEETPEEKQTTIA
PAFAH2 FP inh: PAFAH2 enzyme inhibitors, primary screen, biochemical, fluorescence polarization, human. inhibition, % at 3.39 µM. recombinant PAFAH2, FP-rhodamine activity probe. hit rate 0.99% among 340,000. AID 492956, 2010;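 active means inhibition above the mean over all tested compounds plus 3 SD, cut at about 30% in these data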;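 further: inhibitors block probe labeling of enzyme so polarization drops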
PAFAH1B3 inh: PAFAH1B3 enzyme inhibitors, primary screen, biochemical, fluorescence polarization, human. recombinant PAFAH1B3, FP-rhodamine probe. inhibition, % at 3.39 µM. hit rate 0.28% among 340,000;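 active means inhibition above the screen-wide average of all tested compounds plus 3 SD, cut at about 25% in these data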
Target sequence (Q15102 whole entry, looked up): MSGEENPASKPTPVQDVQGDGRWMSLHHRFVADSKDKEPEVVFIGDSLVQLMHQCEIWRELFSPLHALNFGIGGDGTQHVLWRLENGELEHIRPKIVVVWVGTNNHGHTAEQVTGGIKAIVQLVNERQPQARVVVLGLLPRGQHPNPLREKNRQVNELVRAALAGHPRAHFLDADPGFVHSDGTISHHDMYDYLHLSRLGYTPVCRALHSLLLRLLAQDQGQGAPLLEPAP
ZTA counter: ZTA (EBV) inhibition in EBNA-1 counter-screen; P03206; ZTA-DNA binding, fluorescence polarization; inhibition, % at 11 µM; hit rate 0.15% among 320,000; in the data active means inhibition above about 33%
Target sequence (P03206 whole entry, looked up): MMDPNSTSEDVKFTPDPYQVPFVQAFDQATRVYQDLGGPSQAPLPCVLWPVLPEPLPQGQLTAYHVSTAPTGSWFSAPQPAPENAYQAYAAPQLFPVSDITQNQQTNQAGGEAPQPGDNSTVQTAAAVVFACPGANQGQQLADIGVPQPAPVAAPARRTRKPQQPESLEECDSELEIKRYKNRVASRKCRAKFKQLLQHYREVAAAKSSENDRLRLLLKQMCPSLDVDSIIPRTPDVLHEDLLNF
EBNA-1 inhibitor: EBNA-1 DNA-binding inhibitors, primary screen, biochemical, fluorescence polarization; hit rate 0.34% among 300,000; inhibition, % at 14.8 µM; in the data active means inhibition above about 28%
rCAG binder conf: small molecules binding CAG repeat RNA – biochemical, fluorescence, confirmation; shares compounds with rCAG binder; r(CAG) RNA repeat, TO-PRO-1 dye displacement fluorescence; inhibition, % at 3 µM; hit rate 70% among 4,300;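 active means inhibition above a per-plate cutoff, the mean inhibition of sample wells plus 3 SD, cut at about 35% in these data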;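 further: loss of TO-PRO-1 fluorescence as compound displaces dye from 1x1 AA loop RNA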
DNA CAG counter: displacement of TO-PRO-1 from CAG DNA duplex, counter-screen for rCAG RNA repeat binder project, biochemical, fluorescence, TO-PRO-1 dye, d(CAG) DNA oligo; shares compounds with rCAG binder; d(CAG) DNA oligo TO-PRO-1 dye displacement; inhibition, % at 3 µM; hit rate 94% among 4,300; AID 652068, 2013;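 active means inhibition above its plate's cutoff, the mean test-well inhibition plus 3 SD, cut at about 4.8% in these data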;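 further: hits displace the dye from DNA and so lower well fluorescence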
DNA CAG DR: inhibitors of DNA CAG/GTC TO-PRO-1 complex, dose response, counter-screen for rCAG RNA repeat binder project, biochemical, fluorescence, TO-PRO-1 dye | DNA CAG/GTC duplex TO-PRO-1 dye displacement fluorescence | shares compounds with rCAG binder | hit rate 20% among 250 | IC50, µM; in the data active means IC50 below about 10 µM
Each line names hits and unclear results; the compound was inactive in the other large screens (follow-up assays come after a bar, where shown).

COc1ccc(C(=O)/C=C/Nc2ccc(S(=O)(=O)Nc3cc(OC)nc(OC)n3)cc2)c(OC)c1	none
Cc1cccc(OCC(=O)N/N=C/c2sc(=O)n(Cc3cccc(C(=O)O)c3)c2Cl)c1	rCAG binder 35 | rCAG binder conf 37 | DNA CAG counter 10
O=C(O)CN1C(=O)/C(=C\c2ccccc2OCc2ccc(Cl)cc2Cl)SC1=S	rCAG binder 79.4 | rCAG binder conf 89.8 | DNA CAG counter 65.7
CCOc1ccc(C(=O)Cc2ccc3oc(C(=O)O)cc3c2)c(O)c1	none
Cc1ccc(S(=O)(=O)N(C)c2ccc(OCC(=O)Nc3cc(C(=O)O)ccc3Cl)cc2)cc1	rCAG binder 61 (no result: PAFAH1B2 FP inh, PAFAH2 FP inh, PAFAH1B3 inh, ZTA counter, EBNA-1 inhibitor) | rCAG binder conf 57 | DNA CAG counter 20
O=C(Cn1nnc(-c2ccc3c(c2)OCO3)n1)NCc1ccccc1	none
Cc1noc(NS(=O)(=O)c2ccc(NC(=O)c3cccc(S(=O)(=O)N(C)c4ccccc4)c3)cc2)c1C	rCAG binder 73 (no result: ZTA counter, EBNA-1 inhibitor) | rCAG binder conf 81 | DNA CAG counter 37
CCOC(=O)c1sc(-n2[nH]c(C)cc2=O)nc1C	rCAG binder 78 | rCAG binder conf 47 | DNA CAG counter 13
O=C(O)c1cc(S(=O)(=O)N2CCCCCC2)ccc1Cl	none
COc1cc(NS(=O)(=O)c2ccc(N/C=C\C(=O)c3ccc(C)cc3)cc2)nc(OC)n1	none
CC1(C(=O)NS(=O)(=O)c2cccc(F)c2)CCN1C(=O)Cc1ccccc1Cl (stereo not drawn)	none (no result: PAFAH1B2 FP inh, PAFAH2 FP inh, PAFAH1B3 inh, ZTA counter, EBNA-1 inhibitor)
Nc1c(C(=O)Nc2ccc3c(c2)OCCO3)nnn1Cc1ccc(Br)cc1	none
O=C(N/N=C/c1ccccc1C(=O)O)c1cccc(S(=O)(=O)Nc2cc(Cl)ccc2Cl)c1	rCAG binder 49.3 | rCAG binder conf inactive | DNA CAG counter 6.8
Cc1nc2nc(C)c(NS(=O)(=O)c3ccc(C4CCCCC4)cc3)c(=O)n2[nH]1	rCAG binder 38 | rCAG binder conf 40 | DNA CAG counter 9.5
O=C(/C=C/c1ccc([N+](=O)[O-])cc1)c1ccco1	none
O=C(c1cccc(S(=O)(=O)Nc2ccccc2Cl)c1)N1CCN(c2ccccc2O)CC1	rCAG binder 41.2 (no result: EBNA-1 inhibitor) | rCAG binder conf inactive | DNA CAG counter 9.3
COC(=O)C1=C(C)N(Cc2ccc(C(F)(F)F)cc2)C(=NCc2ccccc2)NC1c1ccc(Cl)cc1 (stereo not drawn)	none (no result: PAFAH1B2 FP inh, PAFAH2 FP inh, PAFAH1B3 inh, ZTA counter, EBNA-1 inhibitor)
CN(C)C1=NC(=O)/C(=C/c2ccc(-c3ccc(S(N)(=O)=O)cc3)o2)S1	none (no result: rCAG binder, PAFAH1B2 FP inh, PAFAH2 FP inh, PAFAH1B3 inh)
CC1(C(=O)NS(=O)(=O)c2cccc(F)c2)CCN1C(=O)c1ccccc1CCc1ccccc1 (stereo not drawn)	rCAG binder 52 (no result: PAFAH1B2 FP inh, PAFAH2 FP inh, PAFAH1B3 inh, ZTA counter, EBNA-1 inhibitor) | rCAG binder conf 43 | DNA CAG counter 11
Nc1ccccc1Sc1ccc(C(=O)c2ccccc2C(=O)O)cc1[N+](=O)[O-]	rCAG binder 64 | rCAG binder conf 48 | DNA CAG counter 15
O=C(NCc1ccccc1)C1COc2ccccc2O1 (stereo not drawn)	none
CCOC(=O)C1=C(O)/C(=C/c2ccc(OCC(=O)O)c(OC)c2)SC1=Nc1ccc(OCC)cc1	rCAG binder 38 | rCAG binder conf 65 | DNA CAG counter 21
Cc1ccc(C)c(S(=O)(=O)Nc2ccccc2C(=O)Nc2cc(C)on2)c1	rCAG binder 77.0 | rCAG binder conf 76.8 | DNA CAG counter 32.0 | DNA CAG DR inactive
COc1ccc(CNC(=O)C2CCN(S(=O)(=O)c3ccc4nc5c(c(C(=O)O)c4c3)CC(C)CC5)CC2)cc1 (stereo not drawn)	none
COc1cc(/C=C2/SC(=S)N(C)C2=O)ccc1OC(=O)c1ccco1	none
CC(C)(C)c1ccc(S(=O)(=O)NC(=O)C2(C)CCN2C(=O)Cc2ccc(-c3ccccc3)cc2)cc1 (stereo not drawn)	rCAG binder 72 (no result: PAFAH1B2 FP inh, PAFAH2 FP inh, PAFAH1B3 inh, ZTA counter, EBNA-1 inhibitor) | rCAG binder conf 86 | DNA CAG counter 49
Cc1cc(C)cc(OCC(=O)Nc2cccc(C(=O)O)c2)c1	none
C/C(=N\NC(=O)CCc1ccc(S(=O)(=O)N2CCOCC2)cc1)c1ccc(Br)cc1	none
CC(C)C(=O)NCCCc1ccccc1	none
Cc1ccc(C)c(NC(=O)CSc2nc3nc(-c4cccs4)cc(C(F)(F)F)c3c(=O)[nH]2)c1	rCAG binder 58 | rCAG binder conf 83 | DNA CAG counter 47
Nc1ccc(S(=O)(=O)Nc2nc(-c3ccccc3)cc(-c3ccccc3)n2)cc1	none
CC1=NN(c2ccccc2)C(=O)/C1=C\c1sccc1C	none
O=C(Nc1ccc(F)cc1)OC1CC2CC1[C@H]1CCCCN1C2 (stereo partly drawn)	none (no result: PAFAH1B2 FP inh, PAFAH2 FP inh, PAFAH1B3 inh, ZTA counter, EBNA-1 inhibitor)
COc1cc(/C=C2/SC(=S)N(CC(=O)O)C2=O)ccc1OC(=O)c1cccs1	rCAG binder 60 | rCAG binder conf 72 | DNA CAG counter 34 | DNA CAG DR inactive
NS(=O)(=O)c1ccc(NS(=O)(=O)c2ccc(NC(=O)c3ccc(-c4ccccc4)cc3)cc2)cc1	rCAG binder 59 | rCAG binder conf 72 | DNA CAG counter 39
O=C(CCN1C(=O)S/C(=C\c2ccc(F)cc2)C1=O)Nc1ccc(C(=O)O)c(O)c1	rCAG binder 68 | rCAG binder conf 43 | DNA CAG counter 11
O=C(CCCN1C(=O)/C(=C/c2cccs2)SC1=S)NNC(=O)c1ccncc1	none
CC1CN(C(=O)c2cccc(S(=O)(=O)Nc3cc(Cl)ccc3Cl)c2)CC(C)O1 (stereo not drawn)	rCAG binder 40.5 | rCAG binder conf inactive | DNA CAG counter 5.5
CCOC(=O)c1ccc(NC(=O)CSc2nnc(-c3cc(-c4ccccc4)n[nH]3)n2N)cc1	none (no result: PAFAH1B2 FP inh, PAFAH2 FP inh, PAFAH1B3 inh, ZTA counter, EBNA-1 inhibitor)
CCOC(=O)C1=C(O)/C(=C/c2ccc(-c3ccccc3C(=O)O)o2)SC1=Nc1ccc(OC)cc1	rCAG binder 38 (no result: ZTA counter, EBNA-1 inhibitor) | rCAG binder conf 80 | DNA CAG counter 38
O=C(COc1ccccc1)N/N=C/c1sc(=O)n(Cc2cccc(C(=O)O)c2)c1Cl	none
CC(C)(C)c1ccc(S(=O)(=O)NC(=O)C2(C)CCN2C(=O)C2CCCCC2)cc1 (stereo not drawn)	none (no result: PAFAH1B2 FP inh, PAFAH2 FP inh, PAFAH1B3 inh, ZTA counter, EBNA-1 inhibitor)
CCc1ccc(CCNC(=O)OC2CCC23CCC(c2ccccc2)CC3)cc1 (stereo not drawn)	none (no result: PAFAH1B2 FP inh, PAFAH2 FP inh, PAFAH1B3 inh, ZTA counter, EBNA-1 inhibitor)
COC(=O)[C@]12C[C@H](CC(=O)NCCc3ccccc3OC)C(=O)N(Cc3ccccc3)C1=C[C@H](C(C)(C)C)O[C@@H]2C	none (no result: PAFAH1B2 FP inh, PAFAH2 FP inh, PAFAH1B3 inh, ZTA counter, EBNA-1 inhibitor)
CCCc1c(OCCCOc2ccc(OCC(=O)O)cc2)ccc(C(C)=O)c1O	rCAG binder 60.6 | rCAG binder conf 50.9 | DNA CAG counter 15.7
